Among the data in article PMC11062922 (Nature Chemical Biology, 2023) are potency estimated from few doses values, retold here.

Design in all cases: species or system human, MV4-11 + K-562 + COLO205 + SK-N-BE2 + OVCAR-8
The test system of test [1] is ATM. To be noted: read-out: apparent Kd, compound concentrations: 100 nM and 1000 nM (sheet 'Samples'), n = 1.
The subject of test [2] is CDC42. To be noted: read-out: apparent Kd; compound concentrations: 100 nM and 1000 nM (sheet 'Samples'), CATDS: 0.120707875604042; n = 1.
Test [3] concerns MTOR. To be noted: read-out: apparent Kd; compound concentrations: 100 nM and 1000 nM (sheet 'Samples'), CATDS: 0.13183909981737599; n = 1.
Test [4] has as its system PIK3CA. To be noted: read-out: apparent Kd, compound concentrations: 100 nM and 1000 nM (sheet 'Samples'), n = 1.
Test [5] concerns PIK3CD. To be noted: read-out: apparent Kd; compound concentrations: 100 nM and 1000 nM (sheet 'Samples'), CATDS: 0.39108548114929897; n = 1.
For test [6], the system named is PKN3. To be noted: read-out: apparent Kd; compound concentrations: 100 nM and 1000 nM (sheet 'Samples'), CATDS: 0.11684999356733999; n = 1.
In test [7] the test system is GAK. To be noted: read-out: apparent Kd; compound concentrations: 100 nM and 1000 nM (sheet 'Samples'), CATDS: 0.73237388981335505; n = 1.
In test [8] the test system is NLK. To be noted: read-out: apparent Kd; compound concentrations: 100 nM and 1000 nM (sheet 'Samples'), CATDS: 0.15655838953280801; n = 1.
The test system of test [9] is RIPK2. To be noted: read-out: apparent Kd, compound concentrations: 100 nM and 1000 nM (sheet 'Samples'), n = 1.
For test [10], the system named is FECH. To be noted: read-out: apparent Kd; compound concentrations: 100 nM and 1000 nM (sheet 'Samples'), CATDS: 0.190744919400651; n = 1.
Test [11] has as its system PLK1. To be noted: read-out: apparent Kd; compound concentrations: 100 nM and 1000 nM (sheet 'Samples'), CATDS: 0.15646266136602699; n = 1.
The test system of test [12] is PRKACG. To be noted: read-out: apparent Kd; compound concentrations: 100 nM and 1000 nM (sheet 'Samples'), CATDS: 0.152371623335085; n = 1.
Test [13] concerns FLT4. To be noted: read-out: apparent Kd, compound concentrations: 100 nM and 1000 nM (sheet 'Samples'), n = 1.
Test [14] has as its system MYLK3. To be noted: read-out: apparent Kd; compound concentrations: 100 nM and 1000 nM (sheet 'Samples'), CATDS: 0.16564230425287901; n = 1.
Test [15] has as its system TTN. To be noted: read-out: apparent Kd; compound concentrations: 100 nM and 1000 nM (sheet 'Samples'), CATDS: 0.28618499292255201; n = 1.
Test [16] deals with STK10. To be noted: read-out: apparent Kd; compound concentrations: 100 nM and 1000 nM (sheet 'Samples'), CATDS: 0.17094041462039; n = 1.
Test [17] deals with GSK3A. To be noted: read-out: apparent Kd, compound concentrations: 100 nM and 1000 nM (sheet 'Samples'), n = 1.
For test [18], the system named is MTHFD1. To be noted: read-out: apparent Kd; compound concentrations: 100 nM and 1000 nM (sheet 'Samples'), CATDS: 0.40947747984703597; n = 1.
Test [19] relates to CLK4. To be noted: read-out: apparent Kd; compound concentrations: 100 nM and 1000 nM (sheet 'Samples'), CATDS: 0.213944296498185; n = 1.
Test [20] has as its system CSNK1A1. To be noted: read-out: apparent Kd; compound concentrations: 100 nM and 1000 nM (sheet 'Samples'), CATDS: 0.24083982314133201; n = 1.
In test [21] the test system is CSNK1D. To be noted: read-out: apparent Kd; compound concentrations: 100 nM and 1000 nM (sheet 'Samples'), CATDS: 0.19928215700528701; n = 1.
In test [22] the test system is GSK3B. To be noted: read-out: apparent Kd; compound concentrations: 100 nM and 1000 nM (sheet 'Samples'), CATDS: 0.19196654372997399; n = 1.

Each structure is given as a SMILES string. Read-outs that look alike come from different tables or passages of the source.

Regarding `Fc1ccc(-c2c(-c3ccncc3)nc3n2CCS3)cc1` [SKF-86055], the potency estimated from few doses in test [1] (CATDS: 0.230066198267698) is 174 nM; in test [2], 940 nM; in test [3], 688 nM; in [4] (CATDS: 0.214179011469951) it was 201 nM; in test [5], 71.3 nM; in test [6] it was 1070 nM.
Consider `COc1cc(Nc2ccnc3ccc(Br)cc23)cc(OC)c1OC` [CA93.0], for which the potency estimated from few doses in [1] (CATDS: 0.26072592490086599) is 205 nM; in [7], 22.7 nM; in test [8], 1500 nM; in test [9] (CATDS: 0.226668000101196), 311 nM.
`COc1cccc(COc2cc(-n3cnc4ccccc43)sc2C(N)=O)c1` [GW804482X]: the potency estimated from few doses in test [1] (CATDS: 0.32091008376932201) was 210 nM; in test [10], 558 nM; in test [4] (CATDS: 0.27121911823644002), 277 nM; in test [11], 938 nM; in test [12], 1020 nM.
`CCN(CC)S(=O)(=O)c1ccc(OC)c(Nc2ncc(-c3ccccc3)o2)c1` [GW572401X]: the potency estimated from few doses is 233 nM in test [1] (CATDS: 0.38559803360956002), 495 nM in test [13] (CATDS: 0.25804604622039201), 1940 nM in [14] and 399 nM in test [15].
Consider `CCS(=O)(=O)c1ccc(OC)c(Nc2nccc(N(C)c3ccc4c(C)n[nH]c4c3)n2)c1.Cl` [GW654652C], for which the potency estimated from few doses in test [1] (CATDS: 0.41438416433349501) is 228 nM; in [13] (CATDS: 0.192292703568538), 1430 nM; in test [9] (CATDS: 0.39426216370123801), 249 nM; in test [16], 2280 nM.
Consider `Cn1cc(C2=C(c3cn(C)c4cc(C(N)=O)ccc34)C(=O)NC2=O)c2ccccc21` [RO0319317-000], for which the potency estimated from few doses in [1] (CATDS: 0.45876429377403) was 142 nM; in test [17] (CATDS: 0.228409862678119), 860 nM; in test [18] it was 175 nM.
For the molecule `Cc1nc2sc3c(N)ncnc3c2c(C)c1C` [RO4241984-000], the potency estimated from few doses in test [1] (CATDS: 0.46387822436217502) was 322 nM; in [19] it was 1410 nM; in test [20], 1060 nM; in test [21] it was 1710 nM.
With `Cc1c(C2=C(c3cn(C)c4ccccc34)C(=O)NC2=O)c2ccccc2n1C` [RO0317777-000], the potency estimated from few doses in [1] (CATDS: 0.73643038354307599) is 20.1 nM; in test [17] (CATDS: 0.20080889855539999), 343 nM; in [22], 397 nM; in test [4] (CATDS: 0.224567790498646), 247 nM.
